# A number with no mark means an inactive call. Where a call stands in place of a potency, no number is given. For some assays here: Potency and affinity values are given separately. Calls of active or inactive are those of the source. Unless noted, how the calls were made is not given here.
# Key:
# [1] = antimalarial activity against Dd2 strain (AID 2302;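 active means growth inhibition above 50% at the single 2 µM test dose, taken to imply half-maximal potency below 2 µM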); conditions: P. falciparum Dd2 in RBCs, LDH growth readout, 72 h; at 2 µM; stronger effect = higher value
# [2] = human hepatoma cell viability loss – ATP luminescence, cytotoxicity control for P. falciparum antimalarial project, primary screen (AID 2303;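 active means inhibition above 50%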); conditions: HepG2 viability, 24-48 h, at 10 µM, stronger effect = higher value
# [3] = target: L-lactate dehydrogenase (Plasmodium falciparum (isolate CDC / Honduras)) (UniProt Q27743); assay: PfLDH activity inhibition – cell lysate, 3D7 strain, counter-screen for P. falciparum growth inhibition project (AID 2304); conditions: P. falciparum 3D7 crude extract, LDH APAD/NBT absorbance; at 2 µM; stronger effect = higher value
# Chain of L-lactate dehydrogenase (Plasmodium falciparum (isolate CDC / Honduras)) (Q27743 whole entry, looked up): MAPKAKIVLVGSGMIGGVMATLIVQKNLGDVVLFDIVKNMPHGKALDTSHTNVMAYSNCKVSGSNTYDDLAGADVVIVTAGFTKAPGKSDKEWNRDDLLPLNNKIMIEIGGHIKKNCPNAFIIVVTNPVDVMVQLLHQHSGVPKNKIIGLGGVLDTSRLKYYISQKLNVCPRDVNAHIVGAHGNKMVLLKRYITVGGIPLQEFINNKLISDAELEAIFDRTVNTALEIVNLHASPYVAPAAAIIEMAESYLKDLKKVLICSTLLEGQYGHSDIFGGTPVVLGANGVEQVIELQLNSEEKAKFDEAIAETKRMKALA
# [4] = inhibition of 3D7 malaria parasite growth – strain 3D7 (AID 2306); conditions: P. falciparum 3D7 erythrocytic growth, LDH absorbance, 72 h; at 2 µM; stronger effect = higher value
# [5] = target: Calcium-dependent protein kinase 1 (Plasmodium falciparum (isolate 3D7)) (UniProt P62344); assay: PfCDPK1 kinase inhibitors, biochemical, TCAMS library (AID 1159585; cut-off not given, nearly all actives have IC50 up to about 0.98 µM;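 further: inhibitors leave more ATP so luminescence rises with inhibition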); conditions: recombinant PfCDPK1, Kinase-Glo ATP depletion luminescence
# Chain of Calcium-dependent protein kinase 1 (Plasmodium falciparum (isolate 3D7)) (P62344 whole entry, looked up): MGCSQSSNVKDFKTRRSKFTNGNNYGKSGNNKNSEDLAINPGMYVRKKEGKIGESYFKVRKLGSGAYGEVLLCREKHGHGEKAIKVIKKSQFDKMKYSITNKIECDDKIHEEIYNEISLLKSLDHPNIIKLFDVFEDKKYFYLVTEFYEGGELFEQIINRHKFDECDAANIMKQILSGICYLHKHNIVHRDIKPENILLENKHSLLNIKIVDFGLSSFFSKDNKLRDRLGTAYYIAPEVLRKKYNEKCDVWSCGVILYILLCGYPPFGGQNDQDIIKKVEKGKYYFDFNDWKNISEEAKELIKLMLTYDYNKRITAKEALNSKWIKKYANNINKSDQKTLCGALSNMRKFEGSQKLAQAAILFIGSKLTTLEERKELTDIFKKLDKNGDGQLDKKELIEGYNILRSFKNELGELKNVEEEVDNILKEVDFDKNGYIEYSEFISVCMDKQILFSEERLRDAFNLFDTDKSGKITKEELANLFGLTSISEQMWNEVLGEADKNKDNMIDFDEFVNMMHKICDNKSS
# [6] = target: Plasmodium falciparum protein kinase 6 (PK6, PF3D7_1337100) (UniProt Q8IDW1); assay: PfPK6 kinase inhibitors, biochemical, TCAMS library (AID 1159586); conditions: recombinant PfPK6, Kinase-Glo ATP depletion luminescence
# Chain of Plasmodium falciparum protein kinase 6 (PK6, PF3D7_1337100) (Q8IDW1 1-305): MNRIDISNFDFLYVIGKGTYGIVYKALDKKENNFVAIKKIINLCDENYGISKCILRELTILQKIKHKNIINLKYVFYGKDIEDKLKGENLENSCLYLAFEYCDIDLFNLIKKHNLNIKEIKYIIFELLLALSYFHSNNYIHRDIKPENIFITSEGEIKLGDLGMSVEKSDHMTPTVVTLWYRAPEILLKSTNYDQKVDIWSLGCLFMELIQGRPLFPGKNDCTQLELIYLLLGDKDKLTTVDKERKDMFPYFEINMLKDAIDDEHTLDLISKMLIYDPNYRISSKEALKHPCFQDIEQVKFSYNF
# [7] = target: Protein kinase 7 (PK7), Plasmodium falciparum 3D7 (PF3D7_0213400) (UniProt Q7YTF7); assay: inhibition of Plasmodium PK7 catalytic activity – biochemical, TCAMS antimalarial set, Kinase-Glo luminescence (AID 1159587); conditions: recombinant PfPK7, Kinase-Glo ATP depletion luminescence
# Chain of Protein kinase 7 (PK7), Plasmodium falciparum 3D7 (PF3D7_0213400) (Q7YTF7 1-343): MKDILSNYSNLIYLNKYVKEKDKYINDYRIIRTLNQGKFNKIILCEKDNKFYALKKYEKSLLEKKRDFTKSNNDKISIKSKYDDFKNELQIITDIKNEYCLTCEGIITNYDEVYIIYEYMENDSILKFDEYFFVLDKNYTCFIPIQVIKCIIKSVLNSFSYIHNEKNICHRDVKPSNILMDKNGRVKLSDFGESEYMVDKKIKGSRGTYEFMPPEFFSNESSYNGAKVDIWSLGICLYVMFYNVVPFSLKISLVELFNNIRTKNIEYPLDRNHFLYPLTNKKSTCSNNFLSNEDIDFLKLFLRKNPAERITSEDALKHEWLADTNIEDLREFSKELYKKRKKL
# [8] = target: Calcium-dependent protein kinase 4 (Plasmodium falciparum (isolate 3D7)) (UniProt Q8IBS5); assay: PfCDPK4 kinase inhibitors, biochemical, TCAMS library (AID 1159588; cut-off not given, nearly all actives have IC50 up to about 0.91 µM); conditions: recombinant PfCDPK4, Kinase-Glo ATP depletion luminescence
# Chain of Calcium-dependent protein kinase 4 (Plasmodium falciparum (isolate 3D7)) (Q8IBS5 whole entry, looked up): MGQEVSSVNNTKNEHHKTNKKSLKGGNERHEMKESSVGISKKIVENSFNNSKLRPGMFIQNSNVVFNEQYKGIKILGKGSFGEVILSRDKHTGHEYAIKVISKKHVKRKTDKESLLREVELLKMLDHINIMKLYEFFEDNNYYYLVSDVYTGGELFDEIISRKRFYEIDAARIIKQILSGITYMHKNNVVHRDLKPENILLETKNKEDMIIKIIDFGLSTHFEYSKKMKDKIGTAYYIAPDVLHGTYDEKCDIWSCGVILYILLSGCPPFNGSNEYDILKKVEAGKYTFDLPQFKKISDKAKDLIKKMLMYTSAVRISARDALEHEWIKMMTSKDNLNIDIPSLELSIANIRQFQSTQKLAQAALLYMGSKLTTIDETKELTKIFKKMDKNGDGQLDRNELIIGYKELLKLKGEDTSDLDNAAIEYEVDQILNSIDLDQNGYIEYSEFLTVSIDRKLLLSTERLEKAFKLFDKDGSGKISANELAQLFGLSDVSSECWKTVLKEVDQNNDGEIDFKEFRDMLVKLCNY
Compound,growth inhibition [1],inhibition [2],inhibition [3] [%],growth inhibition [4],outcome [5],outcome [6],outcome [7],outcome [8]
COc1cc2ncnc(Nc3ccc4nc(-c5ccccc5)[nH]c4c3)c2cc1OC,32%,15%,-5,92% (active),inactive,inactive,inactive,inactive
CCC1(C)N=C(N)N=C(N)N1c1ccccc1 (stereo unspecified),-2%,6%,0,98% (active),inactive,inactive,inactive,inactive
c1cc(Nc2nccc(-c3cnn4ncccc34)n2)cc(-c2cnco2)c1,83% (active),54% (active),3,96% (active),inactive,inactive,inactive,inactive
COc1ccc(CNC(=O)Nc2cc3cc(-c4ccc(CN5CCCC5)cc4)ccc3n3c(C)nnc23)cc1,100% (active),100% (active),-3,101% (active),inactive,inactive,inactive,inactive
COc1ccccc1CC1CCCN(C2CCC(NC(=O)c3cc4ccccc4[nH]3)CC2)C1 (stereo unspecified),21%,23%,-2,98% (active),inactive,inactive,inactive,inactive
CCN1CCN(c2cc(C)c3cc(NC(=O)c4cccc(C(F)(F)F)c4)ccc3n2)CC1,85% (active),24%,0,101% (active),inactive,inactive,inactive,inactive
O=S(=O)(Nc1cccc(CCN2CCC(N3CCCCC3)CC2)c1)c1ccc(Oc2ccccc2)nc1,-4%,8%,-2,99% (active),inactive,inactive,inactive,inactive
COc1ccccc1CCNc1nc(C)cc(N[C@@H](Cc2ccccc2)C(=O)NCCc2ccccc2)n1,89% (active),16%,-3,100% (active),inactive,inactive,inactive,inactive
O=C(Cn1c(CCc2cccc(F)c2F)cc(=O)c2cccnc21)N(CCCn1ccnc1)Cc1ccc(-c2ccc(C(F)(F)F)cc2)cc1,47%,38%,-3,96% (active),inactive,inactive,inactive,inactive
COc1ccccc1N1CCN(CCCCN(C(=O)Nc2cccc(Cl)c2)C(=O)Nc2cccc(Cl)c2)CC1,65% (active),4%,7,100% (active),inactive,inactive,inactive,inactive
Cc1cc(N[C@@H](Cc2ccccc2)C(=O)NCc2cccs2)nc(NCCc2ccccc2)n1,61% (active),6%,-1,92% (active),inactive,inactive,inactive,inactive
Nc1ccnc2ccc(OCCCCCCc3ccccc3)cc12,99% (active),96% (active),1,100% (active),inactive,inactive,inactive,inactive
C=CCOC(=O)O[C@@H]1[C@@H](OC(=O)OCC=C)[C@@H](OC)O[C@H](COC(c2ccccc2)(c2ccccc2)c2ccccc2)[C@H]1OC(=O)OCC=C,96% (active),5%,2,95% (active),inactive,inactive,inactive,inactive
CC(C)CCn1c(Sc2ccc(C#N)c([N+](=O)[O-])c2)nnc1-c1ccc(Cl)cc1,39%,25%,-1,90% (active),inactive,inactive,inactive,inactive
COc1ccc(-n2ccnc2)cc1CNC1CCN(CC2Cn3c(=O)ccc4ccc(F)c2c43)CC1 (stereo unspecified),18%,25%,-1,99% (active),inactive,inactive,inactive,inactive
CCCCCOc1ccc(C(O)C(CN2CCCCC2)c2ccccc2)cc1 (stereo unspecified),95% (active),11%,5,98% (active),inactive,inactive,inactive,inactive
Cc1cc2c(cc1C(F)(F)F)N(C(=O)Nc1ccc(C(=O)NC3CCN(Cc4ccccc4)C3)cc1)CC2 (stereo unspecified),48%,19%,-6,100% (active),inactive,inactive,inactive,inactive
CN1CCN(CCCN(Cc2cccc(-c3cccc(CNC4CCCC4)c3)c2)C(=O)/C=C/c2ccccc2)CC1,99% (active),84% (active),-5,101% (active),inactive,inactive,inactive,inactive
CC[C@H](C)CNC(=O)c1ccc(-c2cccc(CN3CCC(N4CCCC4)CC3)c2)nc1,7%,-1%,-7,91% (active),inactive,inactive,inactive,inactive

Compound,growth inhibition [1],inhibition [2],inhibition [3] [%],growth inhibition [4],outcome [5],outcome [6],outcome [7],outcome [8]
CC1(C)N=C(N)N=C(N)N1OCCCCCOc1ccccc1,97% (active),61% (active),4,95% (active),inactive,inactive,inactive,inactive
Cc1cc(C(=O)N[C@H]2CCN(Cc3ccc(OCCCN(C)C)cc3)C2)ccc1Br,62% (active),88% (active),-4,97% (active),inactive,inactive,inactive,inactive
COc1cccc(-c2c(C#N)c(N)nc3c2c(C)nn3-c2ccccc2)c1O,100% (active),4%,7,100% (active),inactive,inactive,inactive,inactive
COc1ccc2nccc(CCC3(O)CCC(NCc4cc5c(cc4F)SCC(=O)N5)CC3)c2c1 (stereo unspecified),48%,9%,-2,87% (active),inactive,inactive,inactive,inactive
O=C(Cn1c(CCc2cccc(F)c2F)cc(=O)c2ccccc21)N(CCN1CCCCC1)Cc1ccc(-c2ccc(C(F)(F)F)cc2)cc1,59% (active),9%,-6,101% (active),inactive,inactive,inactive,inactive
Nc1nc(N)c2c(ccc3c2ccn3Cc2ccc(-c3ccccc3)cc2)n1,93% (active),100% (active),4,98% (active),inactive,inactive,inactive,inactive
CC(=O)Nc1ccc(C(=O)NC2CCN(c3ccnc4cc(Cl)ccc34)C2)cc1 (stereo unspecified),100% (active),1%,-1,101% (active),inactive,inactive,inactive,inactive
CCn1ncc(Cl)c1CN(C)S(=O)(=O)c1ccc(Br)cc1,70% (active),9%,4,90% (active),inactive,inactive,inactive,inactive
O=C(Cc1cnc[nH]1)Nc1cccc(-c2cccc(-c3nc4ccccc4[nH]3)c2)c1,60% (active),24%,-2,97% (active),inactive,inactive,inactive,inactive
CCCCNC(=O)C(C)NC(=O)c1ccc(O)c(-c2ccc(Cl)c(Cl)c2)c1 (stereo unspecified),8%,-5%,2,98% (active),inactive,inactive,inactive,inactive
Cc1c(C)n(C2CCCCC2)c2ncnc(OC3CCN(CC(=O)NC4CC4)CC3)c12,72% (active),21%,-2,94% (active),inactive,inactive,inactive,inactive
CC(C)(C)CC(C)(C)c1ccc(O)c(CNC2CCCCC2)c1,99% (active),92% (active),4,98% (active),inactive,inactive,inactive,inactive
CCC(C)c1ccc(NC(=O)c2ccc(S(=O)(=O)Nc3ccc(OC)c(N4CCN(CC5CC5)CC4)c3)cc2)cc1 (stereo unspecified),17%,24%,-2,94% (active),inactive,inactive,inactive,inactive
CC(C)(C)c1ccc(NC(=O)c2ccc(CN3CCCN(CC4CCCCC4)CC3)cc2)cc1,64% (active),54% (active),-1,99% (active),inactive,inactive,inactive,inactive
CCCc1ccc(C(=O)N2[C@@H](c3nccs3)[C@@H](C(N)=O)C[C@@]2(CC(C)C)C(=O)O)cc1,80% (active),16%,1,94% (active),inactive,inactive,inactive,inactive
CN(C)CCCn1c(N)c(-c2nc3ccccc3[nH]2)c2nc(C#N)c(C#N)nc21,101% (active),100% (active),-1,102% (active),inactive,inactive,inactive,inactive
COc1ccc2nccc(NN=Cc3ccc(F)cc3)c2c1,54% (active),2%,-2,98% (active),inactive,inactive,inactive,inactive
COc1cc(NCC(O)CNc2cc(Cl)nc3ccccc23)nc2ccccc12 (stereo unspecified),99% (active),17%,-2,99% (active),inactive,inactive,inactive,inactive

# Source: PubChem BioAssay
